From PubChem BioAssay
Active and inactive are the calls of the source.

Experiment: fission yeast growth modulation, primary screen, strain 972, OD600, 24 h, no modulator (AID 1090);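 note: basal condition with compound alone and no growth modifier present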
Conditions: S. pombe 972 growth, higher = more signal, called active from +8 up or from −8 down
Note: test concentration not given here.

Row | Structure (SMILES) | z-score
1 | COCC(=C=CC[C@H](O)c1ccc(OCCO)cc1)CCO | -0.406 (inactive)
2 | CCOC(=O)C1=C[C@@H](C(C)(C)C)N(S(=O)(=O)c2ccc(C)cc2)[C@H]1c1cccc2ccccc12 | 2.75 (inactive)
3 | C=CC[C@@]1(C(=O)NCCCOC)N=C(c2ccc(OCCCO)cc2)O[C@@H]1c1ccccc1 | -1.61 (inactive)
4 | [N-]=[N+]=Nc1ccccc1C[C@]1(C(=O)NCCN2CCOCC2)COC(c2ccc(OCCCO)cc2)=N1 | -2.27 (inactive)
5 | Cc1ccc(F)cc1S(=O)(=O)N[C@@H]1CCN(Cc2ccc(Br)cc2)C1 | -17.4 (active)
6 | OCCCC1=CC(c2ccc(CN3CCCC3)cc2)N(Cc2cc3c(cc2Br)OCO3)CC1 (stereo unspecified) | -1.35 (inactive)
7 | COC(=O)C1=CC(CCCO)=CC(c2ccc(CN3CCCC3)cc2)N(Cc2cccc(OC(F)(F)F)c2)C=C1C(=O)OC (stereo unspecified) | -9.89 (active)
8 | CC(CO)N1C(=O)[C@@H]2[C@H]3C(=O)OCC=C[C@H]3OC23C=CCN(Cn2nnc4ccccc42)C(=O)[C@@H]13 (stereo partly specified) | -0.225 (inactive)
9 | CC(C)NC(=O)[C@@]1(c2ccc([N+](=O)[O-])cc2)CC(=O)N(C2CCCCC2)[C@@H]1c1ccc(CO)cc1 | 0.52 (inactive)
10 | O=C1CS(=O)(=O)C(c2cccc([N+](=O)[O-])c2)N1c1ccccc1 (stereo unspecified) | -2.56 (inactive)
11 | NC(=O)NCC#Cc1ccc2c(c1)[C@]1(C(=O)N2)[C@H](c2ccccc2OCCO)N2[C@H](c3ccccc3)[C@H](c3ccccc3)OC(=O)[C@H]2[C@@H]1C(=O)NC[C@H](O)c1ccccc1 | 1.32 (inactive)
12 | CCCC[C@@H](O)C1=C(COc2ccccc2)C[C@H]2C(=O)N(Cc3ccccc3)C(=O)[C@H]2[C@H]1CO | -0.336 (inactive)
13 | COC(=O)[C@@]1(Cc2ccc(F)cc2)[C@H]2c3cc(C(=O)N(C)C)n(Cc4ccc(OC(F)(F)F)cc4)c3C[C@H]2CN1C(=O)c1ccccc1 | 1.13 (inactive)
14 | COCCOC(=O)N1C(=O)[C@@]2(c3cc(C#CC4=CCCCC4)ccc31)[C@H](c1ccccc1OCCO)N1[C@H](c3ccccc3)[C@H](c3ccccc3)OC(=O)[C@H]1[C@@H]2C(=O)N1CCN(c2ncccn2)CC1 | -0.377 (inactive)
15 | O=C1OCCC=C[C@H]2OC34C=CCN(c5ccc6ccccc6c5)C(=O)[C@H]3N(CCCO)C(=O)[C@@H]4C12 (stereo partly specified) | -0.951 (inactive)
16 | CCCC=C(CCC)[C@@H](NS(=O)(=O)CC12CCC(CC1=O)C2(C)C)c1ccc(C(=O)OC)cc1 (stereo partly specified) | -0.005 (inactive)
17 | CC(C)[Si](C#C[Si](C(C)C)(C(C)C)C(C)C)(O[C@H](c1ccccc1)c1cn(Cc2ccccc2)nn1)C(C)C | 0.641 (inactive)
18 | C[N+](C)(C)CCCC[C@@H]1NC(=O)[C@@H]2C[C@H](C(=O)NCCCCCCN)[C@H](c3cccc(OCCO)c3)N2C1=O | -4.23 (inactive)
19 | COC(=O)[C@@H]1N=C(c2ccc(OCCCO)cc2)O[C@@H]1C | -0.0679 (inactive)
20 | Cc1ccc(N2C(=O)c3ccccc3[C@@H](C(=O)NCCCN(C)C)[C@@H]2c2ccc(CO)cc2)nc1 | -0.636 (inactive)
21 | C#CCN(Cc1ccccc1Br)[C@H](/C=C/c1ccccc1)[C@@H](O)Cc1ccccc1 | -12.7 (active)
22 | COCCOC(=O)N1C(=O)[C@@]2(c3cc(C#CC4=CCCCC4)ccc31)[C@H](c1ccccc1OCCO)N1[C@H](c3ccccc3)[C@H](c3ccccc3)OC(=O)[C@H]1[C@@H]2C(=O)NC[C@H](O)c1ccccc1 | 0.785 (inactive)
23 | NCCCCCCNC(=O)[C@@H]1C[C@@H]2C(=O)N[C@@H](CCCCN)C(=O)N2[C@@H]1c1ccc(O)cc1 | 0.142 (inactive)
24 | C=CC[C@]1(C(=O)N2CCOCC2)COC(c2ccc(OCCCO)cc2)=N1 | -0.243 (inactive)
25 | COc1ccc(C(=O)Nc2ccc(CN3C(=O)[C@]4(O[C@H](CC(=O)N5Cc6ccccc6C[C@H]5CO)[C@@H]([Si](C)(C)c5ccc(OC)cc5)[C@@H]4C)c4ccccc43)cc2)cc1 | 1.04 (inactive)
26 | CCCNC(=O)[C@@H]1c2ccccc2C(=O)N(Cc2ccc(OC(F)(F)F)cc2)[C@H]1c1ccc(CO)cc1 | 0.0302 (inactive)

Experiment: S. cerevisiae growth modulation with rapamycin, primary screen, strain BY4716, OD600, 96 h (AID 1091)
Conditions: higher = more signal, called active from +8 up or from −8 down

Row | Structure (SMILES) | z-score
27 | C=CCC(OC(C)=O)[C@@H]1[C@@H](N(Cc2ccc(-c3ccccc3)cc2)C(=O)c2ccc(-c3ccccc3)cc2)c2cc(OCCCO)ccc2N1C(=O)c1ccc2ccccc2c1 (stereo partly specified) | -0.38 (inactive)
28 | CCOC(=O)C[C@H]1[C@H](OC(=O)c2cc3ccccc3oc2=O)[C@@H](NC(=O)c2ccc3ccccc3n2)c2cc(OCCCO)ccc2N1C(=O)Cc1ccc(OC)cc1 | -0.617 (inactive)
29 | Cc1ccc(S[C@]2(C(=O)NCC(F)(F)F)CC(=O)N(Cc3cc(C(F)(F)F)cc(C(F)(F)F)c3)[C@@H]2c2ccc(CO)cc2)cc1 | -1.53 (inactive)
30 | COC(=O)[C@@]1(Cc2ccc(OC)cc2)[C@H]2c3cc(C(=O)N4CCCC4)n(CCc4c[nH]c5ccc(O)cc45)c3C[C@H]2CN1C(=O)c1ccccc1 | 0.687 (inactive)
31 | NC(=O)[C@@]1(Cc2ccccc2)COC(c2ccc(OCCCO)cc2)=N1 | 1.19 (inactive)
32 | COCCOC(=O)N1C(=O)[C@@]2(c3cc(C#CCCO)ccc31)[C@H](C(=O)Nc1nc3ccccc3s1)[C@H]1C(=O)O[C@H](c3ccccc3)[C@H](c3ccccc3)N1[C@@H]2c1ccc(O)cc1 | 2.23 (inactive)
33 | COc1ccc([Si](C)(C)[C@@H]2[C@@H](CCO)O[C@]3(C(=O)N(Cc4ccccc4)c4ccc(N5CCOC5=O)cc43)[C@H]2C)cc1 | 17.5 (active)
34 | C=C(/C(=C/C[C@H](OC(C)=O)c1ccc(CO)o1)c1cnc2ccccc2c1)C(C)C | 0.171 (inactive)
35 | COC(=O)[C@@]1(Cc2ccccc2)[C@H]2c3cc(C(=O)N4CCCC4)n(CCc4ccccn4)c3C[C@H]2CN1C(=O)c1ccccc1 | 0.0746 (inactive)
36 | COCC(=C=CC[C@H](O)c1ccc(OCCO)cc1)CCO | -0.274 (inactive)
37 | CCOC(=O)C1=C[C@@H](C(C)(C)C)N(S(=O)(=O)c2ccc(C)cc2)[C@H]1c1cccc2ccccc12 | 2.97 (inactive)
38 | C=CC[C@@]1(C(=O)NCCCOC)N=C(c2ccc(OCCCO)cc2)O[C@@H]1c1ccccc1 | -0.725 (inactive)
39 | [N-]=[N+]=Nc1ccccc1C[C@]1(C(=O)NCCN2CCOCC2)COC(c2ccc(OCCCO)cc2)=N1 | -1.46 (inactive)
40 | Cc1ccc(F)cc1S(=O)(=O)N[C@@H]1CCN(Cc2ccc(Br)cc2)C1 | -1.73 (inactive)
41 | OCCCC1=CC(c2ccc(CN3CCCC3)cc2)N(Cc2cc3c(cc2Br)OCO3)CC1 (stereo unspecified) | -0.705 (inactive)
42 | COC(=O)C1=CC(CCCO)=CC(c2ccc(CN3CCCC3)cc2)N(Cc2cccc(OC(F)(F)F)c2)C=C1C(=O)OC (stereo unspecified) | -1.11 (inactive)
43 | CC(CO)N1C(=O)[C@@H]2[C@H]3C(=O)OCC=C[C@H]3OC23C=CCN(Cn2nnc4ccccc42)C(=O)[C@@H]13 (stereo partly specified) | -0.473 (inactive)
44 | CC(C)NC(=O)[C@@]1(c2ccc([N+](=O)[O-])cc2)CC(=O)N(C2CCCCC2)[C@@H]1c1ccc(CO)cc1 | -0.55 (inactive)

Row | Structure (SMILES) | z-score
45 | O=C1CS(=O)(=O)C(c2cccc([N+](=O)[O-])c2)N1c1ccccc1 (stereo unspecified) | -0.811 (inactive)
46 | NC(=O)NCC#Cc1ccc2c(c1)[C@]1(C(=O)N2)[C@H](c2ccccc2OCCO)N2[C@H](c3ccccc3)[C@H](c3ccccc3)OC(=O)[C@H]2[C@@H]1C(=O)NC[C@H](O)c1ccccc1 | 3.89 (inactive)
47 | CCCC[C@@H](O)C1=C(COc2ccccc2)C[C@H]2C(=O)N(Cc3ccccc3)C(=O)[C@H]2[C@H]1CO | 0.361 (inactive)
48 | COC(=O)[C@@]1(Cc2ccc(F)cc2)[C@H]2c3cc(C(=O)N(C)C)n(Cc4ccc(OC(F)(F)F)cc4)c3C[C@H]2CN1C(=O)c1ccccc1 | 1 (inactive)
49 | COCCOC(=O)N1C(=O)[C@@]2(c3cc(C#CC4=CCCCC4)ccc31)[C@H](c1ccccc1OCCO)N1[C@H](c3ccccc3)[C@H](c3ccccc3)OC(=O)[C@H]1[C@@H]2C(=O)N1CCN(c2ncccn2)CC1 | 2.44 (inactive)
50 | O=C1OCCC=C[C@H]2OC34C=CCN(c5ccc6ccccc6c5)C(=O)[C@H]3N(CCCO)C(=O)[C@@H]4C12 (stereo partly specified) | 0.345 (inactive)
51 | CCCC=C(CCC)[C@@H](NS(=O)(=O)CC12CCC(CC1=O)C2(C)C)c1ccc(C(=O)OC)cc1 (stereo partly specified) | -0.909 (inactive)
52 | CC(C)[Si](C#C[Si](C(C)C)(C(C)C)C(C)C)(O[C@H](c1ccccc1)c1cn(Cc2ccccc2)nn1)C(C)C | 0.0108 (inactive)
53 | C[N+](C)(C)CCCC[C@@H]1NC(=O)[C@@H]2C[C@H](C(=O)NCCCCCCN)[C@H](c3cccc(OCCO)c3)N2C1=O | -0.244 (inactive)
54 | COC(=O)[C@@H]1N=C(c2ccc(OCCCO)cc2)O[C@@H]1C | -0.184 (inactive)
55 | Cc1ccc(N2C(=O)c3ccccc3[C@@H](C(=O)NCCCN(C)C)[C@@H]2c2ccc(CO)cc2)nc1 | -0.81 (inactive)
56 | C#CCN(Cc1ccccc1Br)[C@H](/C=C/c1ccccc1)[C@@H](O)Cc1ccccc1 | 1.38 (inactive)
57 | COCCOC(=O)N1C(=O)[C@@]2(c3cc(C#CC4=CCCCC4)ccc31)[C@H](c1ccccc1OCCO)N1[C@H](c3ccccc3)[C@H](c3ccccc3)OC(=O)[C@H]1[C@@H]2C(=O)NC[C@H](O)c1ccccc1 | 3.28 (inactive)
58 | NCCCCCCNC(=O)[C@@H]1C[C@@H]2C(=O)N[C@@H](CCCCN)C(=O)N2[C@@H]1c1ccc(O)cc1 | -1.38 (inactive)
59 | C=CC[C@]1(C(=O)N2CCOCC2)COC(c2ccc(OCCCO)cc2)=N1 | -1.28 (inactive)
60 | COc1ccc(C(=O)Nc2ccc(CN3C(=O)[C@]4(O[C@H](CC(=O)N5Cc6ccccc6C[C@H]5CO)[C@@H]([Si](C)(C)c5ccc(OC)cc5)[C@@H]4C)c4ccccc43)cc2)cc1 | 3.94 (inactive)
61 | CCCNC(=O)[C@@H]1c2ccccc2C(=O)N(Cc2ccc(OC(F)(F)F)cc2)[C@H]1c1ccc(CO)cc1 | -0.174 (inactive)
